Screens as filed in PubChem BioAssay.
Cruzain noTriton – blocks cruzain activity in detergent-free assay; purified cruzain, Z-FR-AMC fluorescence, no detergent; Potency, µM, for inactives: max response, negative = inhibition, most hits filed as inhibitors; 2.3% of 200,000 active; AID 1476;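 also: plate controls were enzyme without inhibitor for no effect and buffer without enzyme for full effect; nearly all actives have a fitted effect of over 40% in size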
Target sequence (P25779 123-467 limits assumed): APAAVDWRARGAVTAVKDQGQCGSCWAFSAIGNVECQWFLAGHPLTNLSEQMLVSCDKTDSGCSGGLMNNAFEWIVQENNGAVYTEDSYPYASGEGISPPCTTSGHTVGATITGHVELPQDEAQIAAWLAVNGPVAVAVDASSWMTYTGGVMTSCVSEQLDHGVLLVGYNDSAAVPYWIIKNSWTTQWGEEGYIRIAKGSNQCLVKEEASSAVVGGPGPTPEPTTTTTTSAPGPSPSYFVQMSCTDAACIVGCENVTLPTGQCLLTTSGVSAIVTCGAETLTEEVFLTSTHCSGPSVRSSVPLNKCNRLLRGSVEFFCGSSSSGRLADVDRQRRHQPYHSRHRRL
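Purified cruzain at 1.5 nM, pre-incubated 15 min with compound at room temperature in 100 mM sodium acetate pH 5.5, 5 mM DTT, 0.00005% Triton X-100. Reaction started with 2 uM Z-FR-AMC; AMC fluorescence increase over 60 s gives rate.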
Cruzain Triton – cruzain (T. cruzi) inhibition with detergent; P25779; purified cruzain, Z-FR-AMC fluorescence, 0.01% Triton; Potency, µM, for the others: max response, negative = inhibition, most hits filed as inhibitors; 0.43% of 200,000 active; AID 1478;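 also: plate controls were neutral wells for no effect and buffer without enzyme for full effect; nearly all actives have a fitted effect of over 40% in size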
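Cysteine protease activity tested under reducing, mildly acidic conditions (100 mM sodium acetate pH 5.5, 5 mM DTT) plus 0.01% Triton X-100. Cruzain 1.5 nM; substrate Z-FR-AMC 2 uM; 15 min compound preincubation at room temperature.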
* = called active by the depositor; ? = inconclusive. This is a sample that favours compounds with a hit; in the whole collection about 2.5% have one here. Calls follow the shape of the dose curve; as a rule, active = well fitted curve in the direction sought with a large enough effect; inconclusive = small, poorly fitted or top-dose-only effect, or another doubt; inactive = no such curve, though single readings can be large; an effect the other way counts as inactive or inconclusive. Potency is read from the fitted curve at half-maximal effect.

SMILES | Cruzain noTriton | Cruzain Triton
COCCCNC(=O)Cn1c(=O)nc(-c2ccccc2)c2ccccc21 | -6% | 0%
Cc1ccc2onc(CC(=O)N3CCN(c4ccccc4F)CC3)c2c1 | ? | -7%
C#CCOCCOCCOCCNc1nc(N2CCN(C(=O)Cn3cc(CCCN=C(N)N)nn3)CC2)nc(N2CCN(C(=O)[C@H](C(C)C)n3cc(CCO)nn3)CC2)n1 | 6% | 0%
N#C/C(=C/c1cn(Cc2ccc(F)cc2)c2ccccc12)C(=O)Nc1cccc(Cl)c1 | 7.9µM* | -3%
Cc1ccc(OCC(=O)NCC(c2ccc(Cl)cc2)N2CCCCC2)cc1 (configuration not stated) | 12% | -2%
CCc1ccccc1NC(=O)CCC(=O)OCC(=O)c1ccc(-c2ccccc2)cc1 | 16µM* | -2%
O=C(Nc1cc(Sc2ccccn2)cc([N+](=O)[O-])c1)c1ccc([N+](=O)[O-])cc1 | 32µM* | 0%
COC(=O)Cc1nnc(NC(=O)c2ccccc2)s1 | -8% | -2%
COc1ccccc1NC(=O)CSc1ncc2c(n1)-c1cc(Cl)ccc1N(Cc1ccccc1)S2(=O)=O | 6.3µM* | -2%
COc1ccc(CCNC(=O)c2sc3ccccc3c2Cl)cc1OC | 9% | -11%
COc1ccc(Cn2ccc3nc(C)c(C(=O)N4CCN(c5ccc(F)cc5)CC4)cc3c2=O)cc1 | -4% | 1%
O=C(Nc1ccc2c(c1)OCCO2)c1c(F)cccc1F | -13% | -1%
CC(=O)c1ccc(N2CCN(C(=O)C3CCN(S(=O)(=O)c4c(C)noc4/C=C/c4ccccc4F)CC3)CC2)cc1 | -12% | -4%
O=C(Nc1cc(-c2ccccc2F)nn1-c1ccccc1)c1ccccc1Br | 32µM* | 0%
COc1ccc2c(c1[N+](=O)[O-])CCC/C2=N/OC(=O)c1cccc2ccccc12 | 20µM* | -2%
Cc1cc(C)c2c(c1)/C(=N/NS(=O)(=O)c1ccccc1)CCC2 | 4% | -7%
O=C(COC(=O)[C@H](Cc1ccccc1)NC(=O)c1ccco1)NC(c1ccccc1)c1ccccc1 | 5% | -7%
Cc1cc(C)c2c(CC(=O)Nc3c(C(=O)Nc4ccc(Cl)cc4)oc4ccccc34)coc2c1 | -25% | -2%
CC(C)n1c(=O)c2c(O)cc(=O)oc2c2ccccc21 | 25µM* | 1%
CCOC(=O)c1[nH]c2c(c1Cc1ccccc1OC)C(=O)CC(c1ccccc1)C2 (configuration not stated) | 12% | 3%
CN1CCN(C(=O)c2ccc3c(c2)N(Cc2c(F)cccc2Cl)C(=O)c2ccccc2S3)CC1 | -7% | 6%
O=C(O)CCN1C(=O)C(=C2CCCCCC2)SC1=S | -2% | -1%
CCOC(=O)[C@@H](O)Cc1cnc2ccccc2n1 | -1% | 3%
CCOc1ccc(-c2cc(NC(=O)c3c(F)cccc3F)c(C(=O)OC)s2)cc1 | -13% | -2%
CS(=O)(=O)N1CCN(c2ccccc2NC(=O)c2ccc(-c3ccc(Br)cc3)o2)CC1 | 25µM* | -3%
SMILES | Cruzain noTriton | Cruzain Triton
Clc1ccccc1CN1CCN(c2ccccc2Cl)CC1 | 8% | -3%
O=C(N=Nc1c(O)n(Cc2ccccc2)c2ccccc12)c1ccc(O)cc1 | ? | -3%
O=C(Nc1ccc(C(=O)N2CCN(c3cccc(Cl)c3)CC2)cc1)c1nsc2ccccc12 | 10µM* | -1%
CSc1ccccc1N=Cc1nc(-c2ccccc2)oc1O | -7% | -8%
Cn1cc(/C=C2\SC(=S)N(NC(=O)c3ccccc3Cl)C2=O)c2ccccc21 | 10µM* | -3%
CC1=C(c2ccc(C)c(C)c2)S(=O)(=O)N=C1N1CCN(c2cccc(C)c2)C(C)C1 (configuration not stated) | -8% | -5%
CCOc1ccc(-n2c(SCC(=O)N3CCCc4ccccc43)nc3c([nH]c4ccccc43)c2=O)cc1 | 11% | 0%
CCOC(=O)c1cc(-c2ccccc2)n(-c2cccc(C(=O)Nc3ccc(OC)cc3)c2)c1C | 25µM* | -1%
CCOC(=O)c1c(C)n(-c2ccccc2)c2ccc(OC(=O)c3ccc(OCC)c(OCC)c3)cc12 | -6% | 0%
O=[N+]([O-])c1cc(/C=N/N2CCN(C3c4ccccc4-c4ccccc43)CC2)ccc1Cl | 13µM* | 4%
Cc1ccc(-n2nc3c(c2NC(=O)c2ccc4c(c2)OCO4)CS(=O)C3)cc1 (configuration not stated) | -5% | -3%
C/C(=C\C(=O)c1ccc(F)cc1)Nc1ccc(N2CCOCC2)cc1 | -12% | 0%
CCCC(=O)Nc1nc(C)c(-c2csc(Nc3cc(OC)ccc3OC)n2)s1 | -21% | -4%
